Most compounds without a hit are left out; they make up all but 7.3% or so of the library.
Tau fluor counter: counter-screen for tau fibril formation inhibitors; tau K18 P301L Alexa594 fluorescence, heparin fibrillization; Potency, µM (highest dose often 57.7 µM), for inactives: at the top dose activity change, negative = decrease; 280,000 tested, 0.93% active; note: nearly all actives have a fitted effect of over 55% in size
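Human K18 P301L tau (15 uM unlabeled plus 0.24 uM Alexa 594-labeled, final) in 100 mM sodium acetate pH 7 was mixed with compound and 20 uM heparin and incubated 6 hr at 37 C.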
Gal4-VP16 FLuc: inhibits Gal4-VP16 luciferase reporter, ROR gamma counter-screen | Potency, µM (titrated, usually from 53.6 µM), for the others: top-dose activity, negative = inhibition, most hits filed as inhibitors | Drosophila S2 Gal4-VP16 UAS-luciferase, luminescence, 20 h | 310,000 tested, 3.5% active | AID 2546;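 note: Gal4-VP16 expression switched on by copper sulfate through the metallothionein promoter; nearly all actives have a fitted effect of over 50% in size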
RORgamma inh: inhibitors of mouse ROR gamma transcriptional activity; Drosophila S2 Gal4-RORgamma UAS-luciferase reporter, 20 h; 310,000 tested, 5.4% active; Potency, µM (top dose mostly 53.6 µM), for the others: at the highest dose activity change, negative = inhibition, usual class: inhibitors; AID 2551; note: nearly all actives have a fitted effect of over 60% in size
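Schneider cells (Drosophila), stable Gal4 DBD–ROR gamma + UAS-luc; 1 hr cmpd preincubation; Cu2+ induction 700 uM final; 20 hr ambient; luminescence.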
Tau ThT inhib: tau fibrillization inhibition (ThT binding); AID 1460; recombinant tau K18 P301L (four-repeat tau fragment), heparin-induced fibrillization, ThT fluorescence; 270,000 tested, 2.1% active; Potency, µM (series often up to 57.4 µM), for the others: at the highest dose activity, negative = inhibition, hits mostly inhibitors; note: nearly all actives have a fitted effect of over 55% in size
Target sequence (P10636 561-689 P618L limits assumed): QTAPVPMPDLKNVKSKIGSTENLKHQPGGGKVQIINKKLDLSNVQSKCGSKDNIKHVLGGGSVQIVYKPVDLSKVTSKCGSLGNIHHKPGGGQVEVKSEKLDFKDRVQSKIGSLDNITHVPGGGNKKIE
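Heparin-induced fibrillization of the P301L-mutant K18 repeat-domain fragment of human tau was followed by ThT binding in quantitative high-throughput format.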
Tau fibril FP: blocks human tau fibril formation measured by polarization | P10636 | K18 P301L tau heparin fibrillization, Alexa594 FP, 6 h | Potency, µM (top dose mostly 57.7 µM), for the others: at the highest dose activity, negative = inhibition, actives largely listed as inhibitors | 280,000 tested, 0.39% active; note: nearly all actives have a fitted effect of over 55% in size
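Quantitative HTS format: compounds meet 15 uM recombinant K18 P301L tau and Alexa 594-tau tracer in 100 mM sodium acetate pH 7; 20 uM heparin triggers fibrillization at 37 C over 6 hr; FP gives the signal.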
* marks the source's active call; other numbers are inactive results; ? = inconclusive; . = no result given; [ ] = dose if it differs, or a comment. Calls come from the whole dose curve; as a rule, active = well fitted curve in the direction sought with a large enough effect; inconclusive = small, poorly fitted or top-dose-only effect, or another doubt; inactive = no such curve, though single readings can be large; an effect the other way counts as inactive or inconclusive. % is set by controls: 0 for no effect and ±100 for the full control effect; potency is the fitted concentration of half-maximal effect.

SMILES | Tau fluor counter | Gal4-VP16 FLuc | RORgamma inh | Tau ThT inhib | Tau fibril FP
COc1ccc2cc3c(N)c(C(=O)N4CCCC4)sc3nc2c1 | ? | 4% | -16% | 11µM* | 5%
NS(=O)(=O)c1ccc(NNC(=O)c2ccccc2)cc1 | 6% | 1% | 13% | . | 0%
O=C(Nc1cccc(S(=O)(=O)NC2=NCCCCC2)c1)C1COc2ccccc2O1 (configuration not stated) | 1% | -8% | 0% | 4% | 6%
COc1cc(NS(=O)(=O)c2cc3c(cc2C)n(C)c(=O)c(=O)n3C)cc(OC)c1 | 1% | . | . | 5% | 0%
Cc1cccc(Cn2c(CN3CCC(C(=O)NCCc4ccccc4)CC3)cc3ccccc32)c1 | -7% | . | . | 1% | 1%
O=C(N/N=C/c1sc(=O)n(Cc2ccc(Br)cc2)c1Cl)c1ccco1 | . | ? | 11µM* | . | .
CCOC(=O)c1ccc(CNC(=O)c2cc(C(C)(C)C)oc2C)o1 | -1% | ? | 6.3µM* | -14% | -1%
CCOc1ccc(NC(=O)c2cc(S(=O)(=O)N3CCc4ccccc43)ccc2F)cc1 | ? | . | . | -5% | -11%
O=C(NCc1cccc(F)c1)c1ccc2nc(N3CCOCC3)sc2c1 | . | ? | -11% | . | .
C=CCn1c(NS(=O)(=O)c2ccccc2)c(S(=O)(=O)c2ccc(C)cc2)c2nc3ccccc3nc21 | -1% | 25µM* | 16µM* | 6% | 1%
O=S(=O)(N/N=C\c1ccc(-c2ccccc2Cl)o1)c1ccccc1 | 7% | ? | ? | 5% | 0%
CCC1Oc2ccc(C)cc2N(CC(=O)NCc2ccc(F)cc2)C1=O (configuration not stated) | -15% | . | . | -3% | -2%
O=C(CN1C(=O)/C(=C/c2ccc(Cl)cc2)SC1=S)NC1C=CS(=O)(=O)C1 (configuration not stated) | . | ? | -25% | . | .
COc1ccc(CNc2ccc(C(=O)O)cc2)cc1 | -7% | 0.63µM* | 1.3µM* | -7% | -8%
COc1ccc(NC(=S)Nc2cccnc2)c(OC)c1 | 1% | -4% | -28% | -2% | 1%
Cn1c(NCc2ccc(Cl)cc2)nc2ccccc21 | -1% | -10% | -37% | 5% | 9%
CCOc1ccc(NC(=S)N(CCCN2CCOCC2)Cc2cn(C)c3ccccc23)cc1 | -1% | ? | 13µM* | 4% | 2%
CCOc1ccc(-n2cnc3scc(-c4ccc(OC)c(OC)c4)c3c2=O)cc1 | -19% | -3% | 35% | -18% | 2%
CCOC(=O)[C@@H]1[C@H]2COc3cc(OC)ccc3[C@@H]2N2C(=O)N(c3cccc(F)c3)C(=O)[C@@]12C | . | 0% | 10µM* | . | .
C=C(C)C(=O)/C=C/c1ccc(Br)cc1 | -3% | -16% | 38% | -18% | -17%
Cc1ccc(/C=C(\CCC(=O)O)c2nc3ccccc3s2)cc1[N+](=O)[O-] | 11% | -17% | 8% | ? | 6%
O=[N+]([O-])c1ccccc1/C=C\C=N\N1CCN(c2ccccc2)CC1 | ? | 0% | ? | 13µM* | 14%
CCc1nnc(N/N=C/c2ccc(N3CCC(C)CC3)c([N+](=O)[O-])c2)n1N | ? | ? | 10µM* | 13µM* | -5%
COc1cccc(-c2c(C(=O)N/N=C(\C)c3ccc(Cl)s3)nnn2-c2nonc2N)c1 | . | 10µM* | -2% | . | .
COC(=O)CNC(=O)C(=O)OC | 0% | -5% | 13% | -3% | 0%
COc1ccc(C(=O)Nc2cc3c(cc2N2CCCC2)n(C)c(=O)c(=O)n3C)cc1OC | -23% | . | . | ? | ?
CC1(C)Cc2cccc(OCC(=O)N3CCN(S(=O)(=O)c4ccc(F)cc4)CC3)c2O1 | -6% | 0% | 40% | -4% | -4%
COc1ccc(S(=O)(=O)/N=C2/NC(=O)/C(=C/c3ccco3)S2)cc1 | -13% | -9% | -11% | ? | ?
CCOc1ccc(CNS(=O)(=O)c2ccc3c(c2)CCCN3C(C)=O)cc1OC | -4% | . | . | 1% | -10%
